From PubChem BioAssay (Tox21)
Several values for one entry are separate records, joined by “and”; a condition that tells them apart may be missing. Identical values can stand only once. Records with an inconclusive call do not appear. Activity calls are given as the source filed them. Unless noted, calls come from the whole dose curve.

What was measured:
[1] = Nuclear factor erythroid 2-related factor 2/antioxidant responsive element (Nrf2/ARE) small molecule agonists: qHTS cell viability counter screen in human keratinocytes (AID 1919968; active = well fitted curve in the direction sought with a large enough effect in the repeat runs; an effect the other way counts as inactive or inconclusive; note: nearly all actives have a fitted effect of over 55% in size)
In short: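 HaCaT ARE reporter line, 1,500 cells/well; 5 h settle, 37 C/5% CO2; cpd in DMSO pinned; 23 h exposure; CellTiter-Fluor, 1 h; fluorescence.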

[2] = Nuclear factor erythroid 2-related factor 2/antioxidant responsive element (Nrf2/ARE) small molecule agonists: luciferase reporter gene qHTS assay in human keratinocytes (AID 1919969); note: nearly all actives have a fitted effect of over 35% in size; note: potency is the fitted concentration of half-maximal effect
[3] = target: Gonadotropin-releasing hormone receptor (Homo sapiens) (UniProt P30968); experiment: Human gonadotropin-releasing hormone receptor (GnRHR) small molecule agonists, calcium flux assay in GnRHR-HEK293 cells (AID 1920063); note: nearly all actives have a fitted effect of over 35% in size
Chain of Gonadotropin-releasing hormone receptor (Homo sapiens) (P30968 whole entry, looked up): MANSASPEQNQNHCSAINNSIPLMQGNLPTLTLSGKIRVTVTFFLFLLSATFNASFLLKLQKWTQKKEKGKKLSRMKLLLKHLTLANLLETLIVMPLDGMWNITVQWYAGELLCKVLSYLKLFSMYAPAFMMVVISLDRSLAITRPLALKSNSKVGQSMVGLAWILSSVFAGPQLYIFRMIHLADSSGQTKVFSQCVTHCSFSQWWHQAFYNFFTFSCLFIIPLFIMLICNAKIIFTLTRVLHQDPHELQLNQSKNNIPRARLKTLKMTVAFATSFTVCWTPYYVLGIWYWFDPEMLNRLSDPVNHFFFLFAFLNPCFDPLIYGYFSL
In short: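 GnRHR-HEK293, 1500 cells/well, 18 h 37 C/5% CO2; Ca dye 1 h 37 C; cpd pinned (DMSO), agonist mode; kinetic FL 480/540, 3 min, 1 s reads; 15 conc, n=3.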

[4] = target: KiSS-1 receptor (Homo sapiens) (UniProt Q969F8); experiment: Human kisspeptin (KISS1R) small molecule agonists, calcium flux assay in KISS1R-HEK293 cells (AID 1920064; active = well fitted curve in the direction sought with a large enough effect in the repeat runs; an effect the other way counts as inactive or inconclusive)
Chain of KiSS-1 receptor (Homo sapiens) (Q969F8 whole entry, looked up): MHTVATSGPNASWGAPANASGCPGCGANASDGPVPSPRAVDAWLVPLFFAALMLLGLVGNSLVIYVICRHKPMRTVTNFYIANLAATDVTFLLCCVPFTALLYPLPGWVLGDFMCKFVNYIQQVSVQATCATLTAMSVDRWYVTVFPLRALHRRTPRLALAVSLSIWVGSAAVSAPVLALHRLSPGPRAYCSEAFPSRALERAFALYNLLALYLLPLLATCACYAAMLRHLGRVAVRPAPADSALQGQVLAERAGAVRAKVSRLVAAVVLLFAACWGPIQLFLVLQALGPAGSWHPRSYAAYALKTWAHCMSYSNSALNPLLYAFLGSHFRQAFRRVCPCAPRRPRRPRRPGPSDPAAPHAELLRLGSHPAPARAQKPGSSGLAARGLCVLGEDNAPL
In short: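 Stable human KISS1R HEK293 line; 18 h plating, 37 C/5% CO2; calcium dye 1 h 37 C; compound pin transfer; kinetic fluorescence Ex/Em 480/540, 3 min.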

[5] = G protein-coupled receptor (GPCR) small molecule agonists, calcium flux assay: HEK293 wild type cell line counter screen (AID 1920065)
In short: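 Kinetic fluorescence at Ex/Em 480/540, recorded every second over 3 min, served as the read-out after compound addition. Each compound was tested at 15 concentrations in triplicate on cells pre-loaded with calcium dye for 1 h.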

[6] = p53 small molecule agonists, cell-based qHTS assay with human liver microsomes (AID 1963577);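 note: p53 response element beta-lactamase reporter cells with liver microsomes plus NADPH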
In short: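 HLM-supplemented p53RE-bla reporter assay: 16 h compound exposure at 37 C, microsomes and NADPH each 0.5 mg/mL final, read by fluorescence intensity.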

[7] = p53 small molecule agonists, cell-based qHTS assay with rat liver microsomes (AID 1963578)
In short: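 Quantitative HTS of the Tox21 10K library: p53RE-bla cells, rat liver microsomes plus NADPH at 0.5 mg/mL final each, 16 h at 37 C, beta-lactamase fluorescence detection.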

[8] = p53 small molecule agonists, cell-based qHTS assay with human liver microsomes: qHTS cell viability counter screen (AID 1963579); note: nearly all actives have a fitted effect of over 45% in size
In short: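 Viability of p53RE-bla cells is measured as CellTiter-Glo luminescence following a 16 h, 37 C incubation with compound, liver microsomes from human donors and NADPH.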

[9] = p53 small molecule agonists, cell-based qHTS assay: qHTS cell viability counter screen (AID 1963581); note: nearly all actives have a fitted effect of over 45% in size
In short: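 HCT-116 p53RE-bla cells, 4,000/well, plated 5 h before compound pin transfer; 16 h at 37 C; bla substrate 2 h RT; then CellTiter-Glo, 30 min RT, luminescence.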

[10] = p53 small molecule agonists, cell-based qHTS assay (AID 1963582; active = well fitted activation curve with a large enough effect in the signal ratio in the repeat runs, not every such curve was filed as active; the % refers to the signal ratio)
In short: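 Reporter line: p53RE-bla. Pre-incubation 5 h, 37 C, 5% CO2; compound (DMSO, pin tool) 16 h, 37 C; B/G FRET substrate 2 h RT; fluorescence intensity read.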

[11] = target: 5-hydroxytryptamine receptor 2A (Homo sapiens) (UniProt P28223); experiment: 5-hydroxytryptamine receptor 2A (HTR2A) small molecule antagonists, cell-based qHTS assay (AID 1963586); note: nearly all actives have a fitted effect of over 45% in size
Chain of 5-hydroxytryptamine receptor 2A (Homo sapiens) (P28223 whole entry, looked up): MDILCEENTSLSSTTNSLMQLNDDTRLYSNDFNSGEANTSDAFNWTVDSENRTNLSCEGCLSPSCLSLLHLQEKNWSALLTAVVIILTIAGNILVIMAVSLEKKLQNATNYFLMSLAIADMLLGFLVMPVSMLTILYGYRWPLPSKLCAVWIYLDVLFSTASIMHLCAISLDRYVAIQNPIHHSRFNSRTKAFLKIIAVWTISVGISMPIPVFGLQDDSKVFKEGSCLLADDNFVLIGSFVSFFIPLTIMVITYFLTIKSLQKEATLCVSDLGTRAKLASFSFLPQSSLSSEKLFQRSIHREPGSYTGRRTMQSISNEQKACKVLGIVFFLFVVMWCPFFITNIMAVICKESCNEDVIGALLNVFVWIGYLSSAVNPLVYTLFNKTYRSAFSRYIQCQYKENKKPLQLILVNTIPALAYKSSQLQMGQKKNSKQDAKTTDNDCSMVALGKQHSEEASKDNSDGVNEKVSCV
In short: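 Antagonist-mode intracellular calcium assay: DOI (4 nM) added after 5 min compound pre-incubation at room temperature to dye-loaded HTR2A-CHO cells. Fluorescence followed for 3 min, sampled every second.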

[12] = target: 5-hydroxytryptamine receptor 2A (Homo sapiens) (UniProt P28223); experiment: 5-hydroxytryptamine receptor 2A (HTR2A) small molecule agonists, cell-based qHTS assay (AID 1963587); note: nearly all actives have a fitted effect of over 30% in size; note: potency is the fitted concentration of half-maximal effect
In short: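 HTR2A-CHO cells, plated 18 h at 37 C/5% CO2, dye-loaded 1 h at 37 C; compounds in DMSO added by pin tool (agonist mode). Intracellular calcium flux read as kinetic fluorescence on FDSS over 2 min at 1 s intervals.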

[13] = target: Muscarinic acetylcholine receptor M1 (Homo sapiens) (UniProt P11229); experiment: Cholinergic receptor muscarinic 1 (CHRM1) small molecule antagonists, cell-based qHTS assay (AID 1963588); note: nearly all actives have a fitted effect of over 40% in size
Chain of Muscarinic acetylcholine receptor M1 (Homo sapiens) (P11229 whole entry, looked up): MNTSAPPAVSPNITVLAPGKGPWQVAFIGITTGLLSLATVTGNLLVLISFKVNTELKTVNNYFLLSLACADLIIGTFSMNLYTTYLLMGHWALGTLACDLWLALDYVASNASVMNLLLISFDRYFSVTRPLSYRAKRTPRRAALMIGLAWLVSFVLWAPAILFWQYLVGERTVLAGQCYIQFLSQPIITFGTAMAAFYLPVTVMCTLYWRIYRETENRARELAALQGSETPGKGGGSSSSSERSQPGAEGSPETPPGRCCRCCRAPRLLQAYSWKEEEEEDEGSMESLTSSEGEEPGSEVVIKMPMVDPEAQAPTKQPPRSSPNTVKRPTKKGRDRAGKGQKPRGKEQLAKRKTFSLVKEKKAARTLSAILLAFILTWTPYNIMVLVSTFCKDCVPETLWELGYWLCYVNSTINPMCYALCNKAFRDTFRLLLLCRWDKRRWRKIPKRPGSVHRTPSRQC
In short: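 CHRM1-CHO calcium-flux assay, antagonist mode. Cells were seeded 18 h, dye-loaded 1 h at 37 C and given compound for 5 min at RT, then acetylcholine was added at 50nM. FDSS fluorescence was read 3 min; 15 concentrations, three runs.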

[14] = target: Muscarinic acetylcholine receptor M1 (Homo sapiens) (UniProt P11229); experiment: Cholinergic receptor muscarinic 1 (CHRM1) small molecule agonists, cell-based qHTS assay (AID 1963589); note: nearly all actives have a fitted effect of over 35% in size; note: potency is the fitted concentration of half-maximal effect
In short: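 Human M1 in stable CHO line; 18 h plating, 1 h dye load 37 C; cpd added (agonist mode); Ca2+ fluorescence kinetic read, 1 s intervals; 15 conc, 3 runs.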

[15] = cAMP Responsive Elements (CRE) small molecule agonists, cell-based qHTS assay (AID 1963590)
In short: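 HEK 293T CRE-bla, 2,000 cells/well, 18 h preincubation 37 C/5% CO2; cpds (DMSO) pinned, 3 h; LiveBLAzer B/G FRET substrate, 2 h RT.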

[16] = cAMP Responsive Elements (CRE) small molecule antagonists, cell-based qHTS assay (AID 1963591; active = well fitted inhibition curve with a large enough effect in the signal ratio in the repeat runs, not every such curve was filed as active; the % refers to the signal ratio)
In short: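 Beta-lactamase reporter read by FRET substrate (LiveBLAzer B/G) after 2 h at room temperature. CRE-bla HEK293T cells had received compound plus 0.25 uM (final) NKH477 for 3 h at 37 °C.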

[17] = target: Beta-2 adrenergic receptor (Homo sapiens) (UniProt P07550); experiment: Adrenergic beta2 receptor (ADRB2) small molecule antagonists, cell-based qHTS assay (AID 1963592); note: series mostly up to about 92 µM; nearly all actives have a fitted effect of over 50% in size
Chain of Beta-2 adrenergic receptor (Homo sapiens) (P07550 whole entry, looked up): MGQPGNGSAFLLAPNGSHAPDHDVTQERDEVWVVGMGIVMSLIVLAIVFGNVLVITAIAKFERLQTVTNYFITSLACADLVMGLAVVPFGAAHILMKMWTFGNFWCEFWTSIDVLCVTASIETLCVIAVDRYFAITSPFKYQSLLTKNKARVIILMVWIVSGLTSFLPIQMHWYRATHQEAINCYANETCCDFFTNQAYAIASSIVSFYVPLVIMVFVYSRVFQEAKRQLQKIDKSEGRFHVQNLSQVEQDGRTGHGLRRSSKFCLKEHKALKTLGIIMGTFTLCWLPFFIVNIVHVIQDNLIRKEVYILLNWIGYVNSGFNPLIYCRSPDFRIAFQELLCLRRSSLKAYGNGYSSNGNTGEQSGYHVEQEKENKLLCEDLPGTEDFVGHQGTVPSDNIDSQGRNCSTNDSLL
In short: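 Cells (CHO, stable ADRB2 overexpression) incubated 18-20hr at 37C; compounds added from DMSO; agonist mix (1nM isoproterenol, 100uM IBMX, 25uM Ro-20-1724) added; 0.5hr RT; d2-cAMP and anti-cAMP-cryptate added; 1hr RT; 665/615 nm read.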

[18] = target: D(2) dopamine receptor (Homo sapiens) (UniProt P14416); experiment: Dopamine D2 receptor (DRD2) small molecule antagonists, cell-based qHTS assay (AID 1963595; active = well fitted inhibition curve with a large enough effect in the signal ratio in the repeat runs, with a control signal flat; the % refers to the signal ratio)
Chain of D(2) dopamine receptor (Homo sapiens) (P14416 whole entry, looked up): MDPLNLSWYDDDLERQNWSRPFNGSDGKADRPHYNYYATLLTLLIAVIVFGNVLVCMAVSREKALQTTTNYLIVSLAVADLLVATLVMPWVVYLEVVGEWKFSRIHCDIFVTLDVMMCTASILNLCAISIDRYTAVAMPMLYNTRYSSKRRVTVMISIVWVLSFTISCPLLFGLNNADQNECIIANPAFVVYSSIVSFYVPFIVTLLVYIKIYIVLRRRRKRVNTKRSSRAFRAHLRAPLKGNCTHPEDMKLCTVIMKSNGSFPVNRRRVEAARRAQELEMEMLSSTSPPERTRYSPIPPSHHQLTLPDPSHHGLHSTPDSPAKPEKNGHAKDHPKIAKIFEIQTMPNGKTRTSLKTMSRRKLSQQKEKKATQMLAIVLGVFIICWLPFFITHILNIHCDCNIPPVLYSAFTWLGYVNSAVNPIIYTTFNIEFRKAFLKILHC
In short: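 HEK293 cells stably expressing DRD2 were preincubated with 0.1 mM Ro20-1724, then with compound for 10 min at room temperature. Cells were stimulated with 200 nM NKH477 plus 12 nM quinpirole for 30 min, and cAMP was read by HTRF.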

[19] = target: D(2) dopamine receptor (Homo sapiens) (UniProt P14416); experiment: Dopamine D2 receptor (DRD2) small molecule agonists, cell-based qHTS assay (AID 1963594); note: nearly all actives have a fitted effect of over 35% in size
In short: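 HEK293 cells stably expressing DRD2 were cultured 24 h at 37 C, then given Ro20-1724 (0.1 mM final) and compounds for 10 min at room temperature. NKH477 (200nM) was then added for 30 min. cAMP was read by HTRF.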

[20] = p53 small molecule agonists, cell-based qHTS assay with rat liver microsomes: qHTS cell viability counter screen (AID 1963580); note: nearly all actives have a fitted effect of over 45% in size
In short: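 p53RE-bla HCT-116 cells (4,000/well) rested 5 h at 37 C, then given Tox21 compounds in DMSO with rat liver microsomes (0.5 mg/mL final) plus NADPH (0.5 mg/mL final) for 16 h at 37 C. Viability read by CellTiter-Glo luminescence after 30 min at room temperature.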

Measured: Potency

CC(C)(C)OOC(C)(C)C
not listed: [19] | [20]
inactive: all other assays above

O=C(Cl)c1ccccc1
not listed: [20]
inactive: all other assays above

CCC(CC)Nc1c([N+](=O)[O-])cc(C)c(C)c1[N+](=O)[O-]
active: [2] 17.5 µM and 48.5 µM
not listed: [9] | [10] | [11] | [18]
inactive: all other assays above

CN(C)c1ccccc1
not listed: [20]
inactive: all other assays above

Nc1ccccc1Cl
not listed: [14] | [18] | [20]
inactive: all other assays above

Cc1ccc2cc(C)ccc2c1
not listed: [19] | [20]
inactive: all other assays above

Nn1cnnc1
not listed: [11] | [16] | [17] | [20]
inactive: all other assays above

Clc1ccc(Cl)cc1
not listed: [15] | [20]
inactive: all other assays above

CCCCOP(=O)(CCCC)OCCCC
active: [12] 19.5 µM
not listed: [18] | [20]
inactive: all other assays above

C#CC(C)(C)NC(=O)c1cc(Cl)cc(Cl)c1
not listed: [15] | [20]
inactive: all other assays above

O=C(O)C1C(C(=O)O)C2(Cl)C(Cl)=C(Cl)C1(Cl)C2(Cl)Cl (centres undefined)
not listed: [20]
inactive: all other assays above

C[N+](C)(C)C
active: [14] 22.1 µM
not listed: [20]
inactive: all other assays above

COC(=O)c1cncn1C(C)c1ccccc1 (centres undefined)
not listed: [13] | [16] | [20]
inactive: all other assays above

CCOC(=O)c1ccccc1C(=O)OCC
not listed: [10] | [20]
inactive: all other assays above

N#Cc1ccccc1Cl
not listed: [20]
inactive: all other assays above
